hERG WT inh: qHTS for Inhibitors of KCHN2 3.1: Wildtype qHTS; Voltage-gated inwardly rectifying potassium channel KCNH2 (Homo sapiens), Q12809; U2OS, BacMam KCNH2, thallium flux FluxOr; stronger effect = lower value; activity change, % at 1.84 µM; hit rate 0.37% among 340,000;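 active = maximum activity change below -70%; inconclusive = maximum activity change between -70% and -50%; inactive = maximum activity change above -50%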
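U2OS cells were transduced with wild-type KCNH2 virus (2.03 x 10^8 / mL) for 4 h at room temperature, then cultured overnight at 37 C. Thallium flux was read with FluxOr dye. Rate constants were normalized to DMSO controls.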
TRPV1 potentiator: HTS Assay for Compounds that Act as Potentiators of the Vanilloid Receptor 1; Transient receptor potential cation channel subfamily V member 1 (Homo sapiens), Q8NER1; TRPV1-expressing cells, Fluo-8 calcium influx, capsaicin EC20 potentiation; potentiation, % at 8.33 µM; hit rate 0.02% among 320,000; AID 540277, 2011; in the data active = potentiation above about 80%; inconclusive = between about 30% and that limit
Target sequence (Q8NER1 whole entry, looked up): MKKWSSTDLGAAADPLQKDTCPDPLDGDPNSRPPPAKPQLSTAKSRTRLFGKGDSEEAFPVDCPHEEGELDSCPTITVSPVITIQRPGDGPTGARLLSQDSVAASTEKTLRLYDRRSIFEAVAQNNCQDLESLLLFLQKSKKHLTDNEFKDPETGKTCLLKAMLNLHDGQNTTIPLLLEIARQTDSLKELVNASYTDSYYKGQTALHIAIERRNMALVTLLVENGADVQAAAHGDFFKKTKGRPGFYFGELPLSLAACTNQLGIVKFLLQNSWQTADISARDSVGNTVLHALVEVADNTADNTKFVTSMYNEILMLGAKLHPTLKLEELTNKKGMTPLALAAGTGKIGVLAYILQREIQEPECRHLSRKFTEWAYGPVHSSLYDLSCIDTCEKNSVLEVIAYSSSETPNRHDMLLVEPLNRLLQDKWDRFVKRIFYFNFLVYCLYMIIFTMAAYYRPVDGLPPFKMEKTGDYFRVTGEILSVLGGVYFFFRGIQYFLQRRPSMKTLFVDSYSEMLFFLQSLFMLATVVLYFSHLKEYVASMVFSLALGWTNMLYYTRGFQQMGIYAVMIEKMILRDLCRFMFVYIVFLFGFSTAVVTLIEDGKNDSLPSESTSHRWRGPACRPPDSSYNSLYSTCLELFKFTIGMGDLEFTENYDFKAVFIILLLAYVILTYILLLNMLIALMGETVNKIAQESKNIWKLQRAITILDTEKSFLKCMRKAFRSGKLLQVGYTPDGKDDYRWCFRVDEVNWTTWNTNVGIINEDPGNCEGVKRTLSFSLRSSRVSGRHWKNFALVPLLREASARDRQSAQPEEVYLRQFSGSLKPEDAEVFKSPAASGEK
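Cells expressing TRPV1 were dye-loaded with Fluo-8 and read kinetically: 10 s baseline, 3 min after compound (agonist portion), then 2 min after EC20 capsaicin (allosteric enhancer portion). Calcium-bound dye fluorescence at 480/520 nm.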
KCNH2 3.1 block: qHTS for Inhibitors of KCHN2 3.1: Mutant qHTS. hit rate 0.95% among 340,000. U2OS KCNH2 3.1, thallium flux FluxOr; stronger effect = lower value. activity change, % (tested at about 1.8 µM);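 active = maximum activity change below -70%; inconclusive = maximum activity change from -70% to -50%; inactive = maximum activity change above -50%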;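 note: thallium influx rate constant from kinetic fluorescence after stimulation buffer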
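Thallium flux via FluxOr fluorescence (Red40 quencher, 45 min loading) in U2OS cells virally expressing the KCNH2 3.1 isoform (1.77 x 10^8 /mL virus, overnight at 37 C). Rate constants from 2-min kinetic reads post-stimulation, normalised to positive and negative controls.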
TRPV1 agonist: HTS Assay for Compounds that Act as Agonists of the Vanilloid Receptor 1 | activation, % at 8.33 µM | TRPV1-expressing cells, Fluo-8 calcium influx, agonist mode | hit rate 0.19% among 320,000; in the data active = activation above about 80%; inconclusive = between about 30% and that limit
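TRPV1-expressing cells were cultured overnight at 35.5C and loaded with Fluo-8 calcium dye for 40 to 90 min at room temperature. After a 10 s baseline, compound was added and calcium influx was read kinetically for 3 min (ex 480/em 520 nm).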
Of the large screens only hits and unclear results are named; the others gave an inactive call. An excerpt weighted towards active compounds, which were near 1.2% of everything screened.

COc1ccc([C@H]2CC(=O)C=C(c3cccc(C(F)(F)F)c3)C2)cc1	KCNH2 3.1 block -75.1, TRPV1 agonist inconclusive
Cc1ccc(-n2cccn2)c(CN2CCCC(CNC(=O)c3ccc(F)cc3)C2)c1 (stereo unspecified)	none
CCOC(=O)c1c(N)nn(C(=O)C(C)C)c1-c1ccc(OC)cc1	none
CCCCCC(=O)N1CC2(CC(c3cccc(NC(=O)COc4ccc(Cl)cc4)c3)=NO2)C[C@@H]1C(N)=O (stereo partly specified)	hERG WT inh -91, KCNH2 3.1 block -74
CCN(CC(=O)Nc1c(F)cccc1F)C(=O)c1ccc(S(=O)(=O)N(CC)c2ccccc2)cc1	none (no result: TRPV1 potentiator, TRPV1 agonist)
CCOC(=O)C1=C(C)N=C2SC(C)C(=O)N2C1c1ccc(C(=O)OC)cc1 (stereo unspecified)	none
Cc1noc(C)c1CSc1nc2[nH]ncc2c(=O)n1-c1ccccc1	none
Nn1c(=S)[nH]c2sc3c(c2c1=O)CCCC3	none (no result: TRPV1 potentiator, TRPV1 agonist)
O=S(=O)(c1cccc2cccnc12)N1CCN(Cc2ccccc2)CC1	none
Cc1ccc(C)c(CNc2ccc(S(=O)(=O)N3CCCCC3)cc2)c1	hERG WT inh -155, KCNH2 3.1 block -100
CCCCN1C(=O)c2ccc(C(=O)Nc3cccc(C)c3C)cc2C1=O	TRPV1 agonist inconclusive
C/C(=N\NC(=O)c1ccncc1)c1cccc(NC(=O)c2ccc(C(C)(C)C)cc2)c1	TRPV1 agonist 85
O=C(NCCc1ccc(O)c(O)c1)C1COc2ccccc2O1 (stereo unspecified)	TRPV1 agonist 89
CCOC(=O)C1=C(C)N=C2SC(C)C(=O)N2C1c1ccccc1 (stereo unspecified)	KCNH2 3.1 block -94
Cc1ccc([C@H]2C[C@@H](O)[C@H](n3cc(C4CC4)nn3)CN2C(=O)c2cccs2)cc1	none (no result: TRPV1 potentiator, TRPV1 agonist)
OCC[C@@H]1C[C@@H](O)[C@H](O)[C@@]2(OCc3ccccc32)O1	none
CN1CCN(C(=O)C2=C[C@H](c3ccc4c(c3)OCO4)C[C@H](OCCCCO)O2)CC1	KCNH2 3.1 block -91 (no result: TRPV1 potentiator, TRPV1 agonist)
Cc1cccc(C)c1OCc1cc(C(=O)NC2CCC2)no1	KCNH2 3.1 block -94.2, TRPV1 agonist inconclusive
O=C(Nc1ccc(CN2CCOCC2)cc1)c1ccc(-c2cc(Cl)ccc2Cl)o1	KCNH2 3.1 block -76
CC(C)CCSc1nc(N2CCOCC2)c2c(c1C#N)CC(C)(C)OC2	TRPV1 agonist 91.1
Cc1csc(N=Cc2ccc([N+](=O)[O-])o2)n1	none (no result: TRPV1 potentiator, TRPV1 agonist)
Cc1ccc(C)c(NC(=O)C(Sc2nnc(-c3cccs3)o2)c2ccccc2)c1 (stereo unspecified)	none
c1ccc(CCCNc2ncccn2)cc1	KCNH2 3.1 block -97
O=C1CCN(CCc2ccccc2)CCN1[C@H](CO)c1ccccc1	none
Cc1ccc(S(=O)(=O)Nc2ncnc3sccc23)cc1C	none
O=C(CN1C(=O)COc2ccc(S(=O)(=O)N3CCCC3)cc21)Nc1cccc(F)c1	KCNH2 3.1 block -115.6
O=C1C2C3CCCC3=C3CCCC3C2C(=O)N1c1ccccc1Cl (stereo unspecified)	none (no result: hERG WT inh, KCNH2 3.1 block)
COc1ccc(CN2CCC(Cc3ccccc3)CC2)cc1OC	none
O=C(O)Cn1c(SCCOc2ccccc2)nc2ccccc21	none
OCC[C@H]1C[C@@H](O)[C@H](O)[C@]2(OCc3ccccc32)O1	KCNH2 3.1 block -89
CCN(CC)C(=O)c1nc(-c2cccc3ccccc23)no1	none (no result: TRPV1 potentiator, TRPV1 agonist)
O=C(Nc1ccc2c(c1)OCO2)C1CCN(C(=O)CSc2ncnc3ccccc23)CC1	TRPV1 agonist 81
COC(=O)[C@]1(Cc2ccccc2)N[C@H](CN(C)C(=O)COc2ccccc2)[C@@H]2C(=O)N(C)C(=O)[C@@H]21	none (no result: TRPV1 potentiator, TRPV1 agonist)
O=[N+]([O-])c1ccc(/C=C/C2=NN(c3ccccc3)C(c3ccco3)C2)cc1 (stereo unspecified)	hERG WT inh inconclusive, KCNH2 3.1 block -100, TRPV1 agonist inconclusive
COc1cccc(CC2(CO)CCCN(Cc3cn[nH]c3-c3ccc(F)cc3)C2)c1 (stereo unspecified)	none
COCCn1c(C)cc(/C=C(\C#N)C(=O)OCC(=O)Nc2ccc(S(N)(=O)=O)cc2)c1C	none
O=C(Cn1cc(COc2c(F)c(F)cc(F)c2F)nn1)c1ccc(O)cc1	none (no result: TRPV1 potentiator, TRPV1 agonist)
O=C(c1ccc([N+](=O)[O-])s1)N1CCN(c2ncccn2)CC1	none (no result: TRPV1 potentiator, TRPV1 agonist)
COc1ccc(S(=O)(=O)NC2CCN(Cc3ccccc3)CC2)cc1NC(C)=O	none
Nn1c(SCc2cccc(Br)c2)nnc1-c1cccnc1	KCNH2 3.1 block -98.9
CN1C(=O)CCS(=O)(=O)C1c1ccc(Cl)c(Cl)c1 (stereo unspecified)	none (no result: TRPV1 potentiator, TRPV1 agonist)
CN(CC(=O)Nc1ccccc1Br)C(=O)c1ccncc1	KCNH2 3.1 block -105
COc1cccc(CN2CCN(CCCc3ccccc3)C(CCO)C2)c1O (stereo unspecified)	KCNH2 3.1 block inconclusive
CC(=O)c1ccc(N2CCN(C(=O)Nc3ccc(Cl)cc3)CC2)cc1	TRPV1 agonist 84
C=CCn1c(=O)/c(=C/c2ccc(Cl)cc2)s/c1=C(\C#N)c1nnc2n1CCCCC2	KCNH2 3.1 block -87 (no result: TRPV1 potentiator, TRPV1 agonist)
CC(C)(C)c1ccc(C(=O)NNc2cc(N3CCCCC3)nc(N3CCCCC3)n2)cc1	none
Cc1ccccc1-c1cccc([C@@H]2C[C@H]3C(CN2)CON3C)c1 (stereo partly specified)	none (no result: TRPV1 potentiator, TRPV1 agonist)
COc1cccc(-c2ccc(NC(=O)C3CCCN(Cc4cnc(C)n4C)C3)cc2)c1 (stereo unspecified)	KCNH2 3.1 block inconclusive
CCN1C(=NCCCOC(C)C)N[C@@H](c2ccccc2)[C@H](C(=O)OC)[C@H]1C	none
COC(=O)c1ccc(Cn2cnc3c(cnn3-c3ccc(Cl)cc3)c2=O)o1	KCNH2 3.1 block -75
CCOC(=O)N1CCN(c2ccc([N+](=O)[O-])cc2)CC1	TRPV1 agonist inconclusive
Cc1cc(NC(=O)CSCC(=O)N(C)Cc2ccc(Cl)c(Cl)c2)no1	hERG WT inh -95, TRPV1 agonist inconclusive
COC(=O)c1c(NC(=O)CS(=O)(=O)c2ccc(C)cc2)sc2c1CCCCC2	none (no result: hERG WT inh, KCNH2 3.1 block)
CCC(=O)Oc1ccc(C(=O)Nc2ccc3c(c2)C(=O)N(C2CCCCC2)C3=O)cc1	TRPV1 agonist inconclusive
O=C(Cc1ccc([N+](=O)[O-])cc1)N1CCN(c2ccc([N+](=O)[O-])cc2)CC1	hERG WT inh inconclusive, KCNH2 3.1 block -90.6, TRPV1 agonist inconclusive
O=C(C[C@H]1C[C@@H]2c3cc(NS(=O)(=O)c4ccccc4)ccc3O[C@@H]2[C@H](CO)O1)N1CCOCC1	none (no result: TRPV1 potentiator, TRPV1 agonist)
Cc1ncc(CN2CCCC(C(=O)Nc3ccc(-c4cccc(F)c4)cc3)C2)n1C (stereo unspecified)	KCNH2 3.1 block -84.2
Cc1ccc(OCC(=O)Nc2ccc3c(c2)nc(CCN2CCCCC2)n3C)cc1	KCNH2 3.1 block inconclusive
Cc1ccc(SC[C@H](Cc2ccccc2)N2CCN(CC(C)C)CCC2=O)cc1	TRPV1 agonist inconclusive (no result: hERG WT inh, KCNH2 3.1 block)
CC(C)NC(=O)C1CCN(C2CCN(Cc3nc4ccccc4s3)CC2)CC1	KCNH2 3.1 block -118

From PubChem BioAssay
